# Measurements: ChEMBL document CHEMBL1157539, “Thousands of chemical starting points for antimalarial lead identification” (Nature, 2010)
# What was measured:
# Type in all cases: functional
# Plasmodium falciparum [1] = test: GSK_TCMDC: Inhibition of Plasmodium falciparum 3D7 in whole red blood cells, using parasite LDH activity as an index of growth. Test compounds present at 2uM
# Plasmodium falciparum [2] = test: GSK_TCMDC: Inhibition of Plasmodium falciparum Dd2 in whole red blood cells, using parasite LDH activity as an index of growth. Test compounds present at 2uM
# HepG2 = test: GSK_TCMDC: Percent inhibition of human HepG2 cell line. Test compounds present at 10uM.
SMILES,Inhibition (Plasmodium falciparum [1]),Inhibition (Plasmodium falciparum [2]),Inhibition (HepG2)
O=C(O)C(F)(F)F.c1ccc(C(c2ccccc2)N2CCC(NCc3ccc(OCCCN4CCCCC4)cc3)CC2)cc1,100%,100%,74%
CN1CCC(NCCS(=O)(=O)c2cccc(Nc3ccc(-c4cccc(F)c4)cn3)c2)CC1,99%,0%,27%
CC(=O)c1cccc(Nc2nc3ccc(OCc4cc(Cl)cc(Cl)c4)c(C#N)c3[nH]2)c1,86%,45%,29%
NC1CCN(Cc2ccc(-c3ccc(-c4nc5ccccc5[nH]4)s3)cc2)C1.O=C(O)C(F)(F)F (stereo not given),100%,99%,32%
CCN(CCCN1CCCCC1)c1cc(C)nc(Nc2ccc(Oc3ccccc3)cc2)n1.O=C(O)C(F)(F)F,100%,99%,50%
CC(C)OC(=O)c1ccc(NC(=O)N[C@@H](Cc2ccc(O)cc2)C(=O)NC2CC3CCC(C2)N3Cc2ccccc2)cc1.O=C(O)C(F)(F)F (stereo not given in full),92%,19%,0%
Cc1cc2nc(-c3ccc(C(=O)NCc4cccc(C(F)(F)F)c4)cc3)[nH]c2cc1C,98%,34%,4%
Cc1ccc(Cc2c(C)nc3nc(N)nc(N)c3c2C)cc1.Cl,93%,1%,60%
CC(C)N1CCC(N(Cc2ccc(-c3ccc(Cl)cc3)cc2)C(=O)Cn2c(CCc3cccc(F)c3F)cc(=O)c3ccccc32)CC1.O=C(O)C(O)C(O)C(=O)O,96%,73%,62%
Cn1c(N=C2NC3(c4ccccn4)NC(=Nc4nc5ccccc5n4C)NC3(c3ccccn3)N2)nc2ccccc21.O=C(O)C(F)(F)F (stereo not given),99%,44%,12%
Oc1ccc(Cl)cc1-c1cc(C(F)(F)F)nc(-c2ccccc2)n1,99%,92%,20%
CS(=O)(=O)N(c1cccc(F)c1)c1cc(C(=O)N[C@@H](Cc2ccccc2)[C@H](O)CNCc2cccc(C(F)(F)F)c2)cc(N2CCCC2=O)c1.O=CO,98%,92%,14%
Br.CCCOC(=O)c1ccc(OCCCON2C(=N)N=C(N)NC2(C)C)cc1,95%,97%,61%
CCOc1ccc(-c2cc3nc(C4CCNCC4)c(C(=O)Nc4ccc(C)cc4Cl)cn3n2)cc1.Cl,95%,22%,63%
CC(C)c1ccc(CN2CCCCC(NC(=O)c3cc(-c4ccccc4F)cs3)C2)cc1.O=C(O)C(F)(F)F (stereo not given),99%,84%,18%
COc1cc(F)c2nccc([C@@H](O)CN3CCC(NCc4ccc5c(n4)NC(=O)CS5)CC3)c2c1,100%,25%,23%
CCCCCC(C)C(C)c1cc(O)c2c(c1)OC(C)(C)CC2c1cc[n+]([O-])cc1 (stereo not given),96%,7%,0%
CN1CCC(Oc2ccc(Nc3nccc(NCC(O)c4ccccc4)n3)cc2Cl)CC1 (stereo not given),100%,99%,46%
Cc1cccc2nc(-c3ccc(-c4cccc(NC(=O)NCc5cccc(F)c5)c4)cc3)[nH]c12,94%,5%,27%
Cc1cc(OC(C)C(=O)N2CCc3ccccc32)ccc1Cl (stereo not given),89%,54%,20%

SMILES,Inhibition (Plasmodium falciparum [1]),Inhibition (Plasmodium falciparum [2]),Inhibition (HepG2)
CC(C)c1sc(N2CCN(C)CC2)nc1C(=O)NCCc1ccc(Br)cc1.O=C(O)C(F)(F)F,89%,60%,0%
Cc1cc(-c2c[nH]c3ncc(-c4cccc5ncccc45)cc23)ccc1C(=O)O.O=C(O)C(F)(F)F,99%,77%,31%
CCCCCCN1CCC(NCc2cccc(C(F)(F)F)c2)CC1.O=C(O)C(F)(F)F,100%,82%,18%
COc1ccc2nccc(N3CCC(SCCNS(=O)(=O)c4ccc5c(c4)NC(=O)CS5)C3)c2n1.Cl (stereo not given),99%,17%,20%
CC(C)CNCc1ccc(-c2ccc(CN(CCCN3CCN(C)CC3)C(=O)/C=C/c3ccccc3)cc2)cc1.O=C(O)C(F)(F)F,99%,93%,57%
CC(C)CCN(Cc1cncn1Cc1ccccc1F)C(=O)c1cncc(-c2ccccc2)c1,96%,3%,1%
CCCCCCN1CCCN(Cc2ccc(C(=O)Nc3ccc(CCC)cc3)cc2)CC1.O=C(O)C(F)(F)F,92%,56%,45%
CC(C)COc1ccc(Cl)cc1Cc1ccc(-c2nc3cnc4ccccc4c3[nH]2)o1,87%,26%,21%
CS(=O)(=O)NCCCNCc1ccc(-c2cccc(-c3nc4cc(F)ccc4[nH]3)c2)cc1.O=C(O)C(F)(F)F,98%,1%,15%
Cc1ccoc1C(=O)Nc1cccc(-c2cccc(-c3nc4cc(C(F)(F)F)ccc4[nH]3)c2)c1,98%,37%,39%
Cc1ccccc1C1CCN(C2CCC(NC(=O)c3cncc(-c4ccccc4)c3)CC2)CC1 (stereo not given),100%,92%,27%
CCOC(=O)C(C#N)NC(=O)C=Cc1ccccc1 (stereo not given),96%,9%,0%
O=C(O)C(=O)O.Oc1c(CN2CCC(Cc3ccccc3)CC2)cc(Cl)c2cccnc12,96%,94%,49%
Cc1ccccc1C1CCN(c2ccc(C(=O)Nc3ccc(F)cc3)cn2)CC1.O=C(O)C(F)(F)F,96%,96%,45%
CN1CCN(c2ccc(CNc3ccc4ncc(-c5cccc(OC(F)(F)F)c5)n4n3)cc2)CC1,89%,78%,25%
COc1ccc2nccc([C@@H](O)CN3CCC(NCc4ccc(OC)c(NC=O)c4)CC3)c2c1,97%,0%,0%
Cc1cccc2nc(-c3ccc(-c4ccc(CN5CCCCC5)cc4)s3)[nH]c12.O=C(O)C(F)(F)F,99%,87%,16%
Nc1n[nH]c(-c2ccccc2Nc2ccnc3cc(-c4nccs4)ccc23)n1,100%,94%,98%
CN(/N=C/c1ccc(Cl)cc1)c1nc(NCCc2ccc(O)cc2)nc(N2CCNCC2)n1,100%,97%,10%
CC(=O)Nc1ccc(CN(C)C2CCN(c3cc(NC(=O)c4cccc(C)c4)ccn3)CC2)cc1.O=C(O)C(F)(F)F,94%,13%,0%

SMILES,Inhibition (Plasmodium falciparum [1]),Inhibition (Plasmodium falciparum [2]),Inhibition (HepG2)
N#Cc1ccccc1S(=O)(=O)N1CCCC(CNC(=O)[C@H](CC2CCCCC2)NC(=O)c2cc3ccccc3s2)C1 (stereo not given in full),97%,92%,9%
Cl.O=C(Nc1ccnc2ccccc12)NC1CCN(CCc2ccccc2)CC1,100%,43%,7%
O=C(NCc1ccc(F)cc1)Nc1ccc(-c2cccc(-c3nc4cc(F)ccc4[nH]3)c2)cc1,100%,99%,31%
Cc1ccc2nc3c(cc(C(=O)NCCc4ccccc4)c(=N)n3CCCOC(C)C)c(=O)n2c1,96%,12%,15%
COCCOC(=O)C(=O)c1c(-c2ccccc2)c(-c2ccc(OC)c(OC)c2)c2c3cc(OC)c(OC)cc3ccn12,100%,100%,4%
Cc1cc(NCC(c2ccccc2)c2ccccc2)nc(NCc2ccc(C(F)(F)F)cc2)n1,100%,79%,29%
COc1cccc(CNC(=O)c2cc(CNCc3ccccc3)ccc2-c2cccc(CNCc3ccc(-c4ccccc4)cc3)c2)c1.O=C(O)C(F)(F)F,95%,15%,22%
O=C(O)C(F)(F)F.O=S(=O)(NCCN1CCCC1)c1cccc(-c2cccc(CNCc3ccccc3)c2)c1,97%,73%,32%
N#Cc1cncc(-c2nc3c(N4CCC(Cc5ccccc5)CC4)cccc3n2C2CCNC2)c1.O=C(O)C(F)(F)F (stereo not given),88%,7%,5%
CN(C)S(=O)(=O)c1ccc(Nc2nc(NCCC3C=NC=N3)nc3cc[nH]c(=O)c23)cc1 (stereo not given),96%,63%,8%
CC(C)c1nc2c(N)nc(N)nc2nc1N,84%,0%,64%
CCCCN1CCN(c2cc(NS(=O)(=O)c3ccc(C(=O)Nc4ccc(C(F)(F)F)cc4)cc3)ccc2OC)CC1.O=C(O)C(F)(F)F,99%,20%,17%
Cc1cc(NC(=O)Nc2ccc(N(C)C)cc2)c2cc(Cl)ccc2n1.Cl,100%,50%,0%
CNCCNc1nccc(N2CCc3ncnc(Nc4ccc(OCc5cccc(F)c5)c(Cl)c4)c3C2)n1,100%,98%,30%
CCCCN(CCCC)/C(=N/c1cccc(Cl)c1Cl)Nc1ccc(C#N)cc1O,89%,69%,4%
Cc1[nH]c(C)c(-c2ccc(-c3ccc(OCC(F)(F)F)cc3)nc2)c(=O)c1Cl,94%,96%,3%
Fc1ccc2[nH]c3c(NCCN4CCCCC4)ncnc3c2c1,99%,44%,24%
CCCCCN1CCCC(NS(=O)(=O)c2ccc(C(=O)Nc3ccc(C(F)(F)F)cc3)cc2)C1.O=C(O)C(F)(F)F (stereo not given),98%,20%,41%
CCOC(=O)c1ccc(OCCCCCCOc2ccc(Br)cc2)cc1,98%,0%,12%
CN1CCN(c2cc(NC(=O)c3ccc(-c4ccc(C#N)cc4)cc3)ccc2Cl)CC1,100%,94%,29%
